# Test results as given in PubChem BioAssay.
# Records with an inconclusive call do not appear. The source made the active and inactive calls. Unless noted, cut-off not given; nearly all actives show AC50 up to about 26 µM.
# Columns and labels:
# [1] = viability loss in pontine glioma line – cell-based, SU-DIPG-XVII, MIPE5.0, CellTiter-Glo, qHTS, dose response (AID 1347060); details: CellTiter-Glo ATP luminescence;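 on AC50: cells exposed to compound for 48 hours before viability readout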
# [2] = viability loss in pontine glioma line – cell-based, SU-DIPG-XXV, MIPE5.0, CellTiter-Glo, qHTS, dose response (AID 1347065); details: CellTiter-Glo ATP luminescence;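 further: cells exposed to compound for 48 hours before ATP readout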
# [3] = viability loss in pontine glioma line – cell-based, SU-DIPG-XIII, MIPE5.0, CellTiter-Glo, qHTS, dose response (AID 1347064; cut-off not given, nearly all actives have AC50 up to about 23 µM;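 on AC50: cells exposed to compound for 48 hours before the viability read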); details: CellTiter-Glo ATP luminescence
# [4] = JHH-DIPG-1 glioma cell viability, MIPE5.0 library, CellTiter-Glo luminescence, qHTS (AID 1347067); details: JHH-DIPG-1 glioma viability, CellTiter-Glo ATP luminescence;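 further: cells exposed to compound for 48 hours before readout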
# [5] = growth inhibition of DIPG cells – cell-based, MIPE5.0 library, qHTS (AID 1347068; cut-off not given, nearly all actives have IC50 up to about 30 µM;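 on IC50: cells exposed to compound for 48 hours before viability readout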); details: SU-DIPG-XXV viability
# [6] = viability loss in pontine glioma line – cell-based, JHH-DIPG-1, MIPE4.0, CellTiter-Glo, qHTS, dose response (AID 1347062; cut-off not given, nearly all actives have AC50 up to about 27 µM); details: JHH-DIPG-1 viability, CellTiter-Glo ATP luminescence
# [7] = viability loss in pontine glioma line – cell-based, SU-DIPG-XIII, MIPE4.0, CellTiter-Glo, qHTS, dose response (AID 1347061; cut-off not given, nearly all actives have AC50 up to about 37 µM;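 further: cells exposed to compound for 48 hours before readout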); details: CellTiter-Glo ATP luminescence
# [8] = MELAS cybrid and Rieske KO viability enhancers – cell-based, MELAS cybrids, Rieske KO mouse fibroblasts, CellTiter-Glo, primary screen (AID 1508586;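 active means mean z-score across replicates of 1.96 or higher in either the MELAS or the Rieske mutant cell line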;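 further: z relative to plate mean and SD of compound and empty wells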); details: low glucose
# [9] = molecular target: NAD(+) hydrolase SARM1 (Homo sapiens) (UniProt Q6SZW1); assay: blocking NAD cleavage by SARM1 SAM-TIR – cell lysate, NAD-Glo luminescence (AID 1508614;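 active means compound whose remaining NAD level is above about 45 nM, limit read from the data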); details: SAM-TIR HEK293T lysate NADase, at 1 µM, stronger effect = higher value
# [10] = viability loss with induced miR-34 in A549 – imaging, A549 dox-inducible miR-34, nuclei and caspase counts, primary screen (AID 1347080;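 active means compounds whose cell count with miR-34 switched on is under 0.7 times the count with it off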); details: A549 miR-34 inducible, Hoechst nuclei count, 48 h
# [11] = growth inhibition of DIPG cells – cell-based, MIPE4.0 library, CellTiter-Glo luminescence, qHTS (AID 1347066; cut-off not given, nearly all actives have AC50 up to about 30 µM;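 further: cells exposed to compound for 48 hours before readout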); details: SU-DIPG-VI viability, CellTiter-Glo ATP luminescence
# [12] = MELAS cybrid survival, CellTiter-Glo 48 h, stronger effect = higher value
# [13] = Rieske KO mouse fibroblast survival, CellTiter-Glo 72 h
# Sequence of NAD(+) hydrolase SARM1 (Homo sapiens) (Q6SZW1 whole entry, looked up): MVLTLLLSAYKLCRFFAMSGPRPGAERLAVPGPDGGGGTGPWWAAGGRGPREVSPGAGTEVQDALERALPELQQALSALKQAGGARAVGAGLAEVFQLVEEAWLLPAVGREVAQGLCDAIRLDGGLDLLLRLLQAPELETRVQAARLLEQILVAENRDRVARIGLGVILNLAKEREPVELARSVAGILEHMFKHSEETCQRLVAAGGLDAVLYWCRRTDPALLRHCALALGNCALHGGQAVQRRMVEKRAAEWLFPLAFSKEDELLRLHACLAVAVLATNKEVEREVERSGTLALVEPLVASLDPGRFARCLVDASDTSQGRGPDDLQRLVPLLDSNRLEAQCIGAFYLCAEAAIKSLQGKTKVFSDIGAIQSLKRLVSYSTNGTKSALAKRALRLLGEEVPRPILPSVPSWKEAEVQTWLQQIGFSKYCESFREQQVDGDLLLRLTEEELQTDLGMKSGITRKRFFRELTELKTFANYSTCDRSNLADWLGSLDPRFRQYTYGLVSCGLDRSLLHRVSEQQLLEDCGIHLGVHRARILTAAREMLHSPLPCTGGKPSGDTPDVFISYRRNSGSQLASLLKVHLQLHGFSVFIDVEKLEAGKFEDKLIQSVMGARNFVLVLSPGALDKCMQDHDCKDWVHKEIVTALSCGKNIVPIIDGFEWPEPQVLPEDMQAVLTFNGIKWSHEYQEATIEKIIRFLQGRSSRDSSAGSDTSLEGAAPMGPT
smiles,measurement,setting,value
C/C1=C/C[C@@H](/C(C)=C/c2csc(C)n2)OC(=O)C[C@H](O)C(C)(C)C(=O)[C@H](C)[C@@H](O)[C@@H](C)CCC1,AC50,[1],0.00296 µM (active)
same,AC50,[2],0.00417 µM (active)
CN(C)c1cc2c(cc1Sc1nc3c(N)nccc3n1CCNCC(C)(C)C)OCO2,AC50,[1],0.59 µM (active)
same,AC50,[3],1.32 µM (active)
same,AC50,[2],0.661 µM (active)
same,AC50,[4],1.32 µM (active)
same,IC50,[5],2.95 µM (active)
COc1cc(C(=O)N2CC[C@@H](O)[C@@H](N)C2)cc2nc(-c3cc4ccccc4n3CC3CC3)n(C)c12,AC50,[1],23.5 µM (active)
same,AC50,[3],23.5 µM (active)
same,AC50,[2],29.5 µM (active)
same,AC50,[4],23.5 µM (active)
CC(N[C@H]1C[C@@H]1c1ccccc1)c1ccc2c(c1)OCCO2 (stereo partly drawn),outcome,[1],inactive
same,outcome,[6],inactive
same,outcome,[3],inactive
same,outcome,[2],inactive
same,outcome,[4],inactive
same,outcome,[5],inactive
COc1cc(C)[nH]c(=O)c1CNC(=O)c1c(C)n([C@H](C)C2CCOCC2)c2ccccc12,outcome,[1],inactive
same,outcome,[3],inactive
same,outcome,[2],inactive
same,outcome,[4],inactive
COc1ccc2c(c1)CN(C)CC2c1ccc(Cl)c(Cl)c1 (stereo not drawn),outcome,[7],inactive
C[C@@H]1O[C@@H](O[C@@H]2C=C3CC[C@@H]4[C@H](CC[C@]5(C)[C@@H](c6ccc(=O)oc6)CC[C@]45O)[C@@]3(C)CC2)[C@H](O)[C@H](O)[C@H]1O,AC50,[1],0.0148 µM (active)
same,AC50,[3],0.0166 µM (active)
same,AC50,[2],0.0186 µM (active)
same,AC50,[4],0.0118 µM (active)
same,z-score,[8]; [12],1.14 (inactive)
same,z-score,[8]; [13],-0.344
same,remaining NAD,[9],10 nM (inactive)
CCOc1ccccc1-n1c(C(C)N2CCN(C(=O)COc3ccc(Cl)cc3)CC2)nc2ccccc2c1=O (stereo not drawn),AC50,[1],16.6 µM (active)
same,AC50,[2],18.6 µM (active)
same,IC50,[5],18.6 µM (active)
same,fold change,"[10]; stronger effect = lower value, cell number ratio, induced over uninduced",0.777 (inactive)
same,fold change,[10]; measured here: relative caspase fold change +Dox/-Dox,0.61
same,cell count,"[10]; measured here: total cells with miR-34 induction, stronger effect = lower value",5130
same,cell count,[10]; measured here: total cells without miR-34 induction,6610
same,z-score,[8]; [12],1.76 (inactive)
same,z-score,[8]; [13],1.03
C[C@]12CC[C@H]3[C@@H](CC[C@@]45O[C@@H]4C(O)=C(C#N)C[C@]35C)[C@@H]1CC[C@@H]2O,AC50,[1],29.5 µM (active)
same,outcome,[6],inactive
same,AC50,[3],20.9 µM (active)
same,AC50,[2],20.9 µM (active)
same,outcome,[11],inactive
same,outcome,[5],inactive
same,remaining NAD,[9],10 nM (inactive)
COc1cc(C)[nH]c(=O)c1CNC(=O)c1c(C)n([C@H](C)C2CCN(CC(F)(F)F)CC2)c2ccccc12,outcome,[1],inactive
same,outcome,[2],inactive
same,outcome,[4],inactive
